Screening results (PubChem BioAssay)
VDR inhibitor: inhibitors of human vitamin D receptor. P11473. VDR-SRC2-3 peptide fluorescence polarization, 2 h. Potency, µM, for inactives: max response, negative = inhibition, most hits filed as inhibitors. 0.93% of 400,000 active. AID 504847; also: potency is read from the fitted curve at half-maximal effect
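FP read-out; VDR + SRC2-3 coactivator peptide; 23 nl compound by pintool; 2 h RT incubation; reagents held at 4 deg C, protected from light.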
PLK1 PBD block: inhibitors of human PLK1 polo-box domain binding; P53350; Plk1 PBD binding of FITC phosphopeptide, fluorescence polarization; Potency, µM, without a hit: max response, negative = inhibition, actives largely listed as inhibitors; 2.8% of 360,000 active; AID 720504; also: potency is read from the fitted curve at half-maximal effect; series mostly up to about 57 µM; nearly all actives have a fitted effect of over 65% in size
USP1 inh: inhibitors of human USP1/UAF1 deubiquitinase. Potency, µM (titrated, usually from 57.1 µM), for the others: top-dose activity change, negative = inhibition, actives largely listed as inhibitors. 0.23% of 390,000 active. O94782. recombinant USP1/UAF1, Ub-Rhodamine cleavage fluorescence; also: potency is read from the fitted curve at half-maximal effect; nearly all actives have a fitted effect of over 60% in size
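Step one: compound is pinned into 1nM USP1/UAF1 in HEPES pH 7.8 buffer with TCEP. Step two: 15 min room-temperature incubation. Step three: Ub-Rho (150nM final) starts cleavage, tracked by fluorescence over six one-minute reads.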
FBPA coupling cs: counter-screen for Giardia aldolase inhibitors: coupling enzyme system | coupling enzyme system counterscreen, AmpLite Red fluorescence | activity change, negative = inhibition, % at 58.2 µM, hits read low | 0.67% of 290,000 active; in the data active = activity change below about -30%
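Counterscreen lacking aldolase: glyceraldehyde-3-phosphate coupling-enzyme reagent preincubated 10 min at RT with compound (at 57.5 uM final), then substrate/coupling system with AmpLite Red added; fluorescence read at 525/598 nm after 20 min RT.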
USP2a inh: USP2a (human) protease inhibition | O75604 | USP2 core, Ub-CHOP2 coupled fluorogenic reporter, 485/531 | Potency, µM (titrated, usually from 38.3 µM), for the others: at the top dose activity change, negative = inhibition, actives largely listed as inhibitors | 0.01% of 330,000 active;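 also: potency is read from the fitted curve at half-maximal effect; plate controls were DMSO wells for no effect and full inhibition by NEM control for full effect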
Target sequence (O75604 whole entry, looked up): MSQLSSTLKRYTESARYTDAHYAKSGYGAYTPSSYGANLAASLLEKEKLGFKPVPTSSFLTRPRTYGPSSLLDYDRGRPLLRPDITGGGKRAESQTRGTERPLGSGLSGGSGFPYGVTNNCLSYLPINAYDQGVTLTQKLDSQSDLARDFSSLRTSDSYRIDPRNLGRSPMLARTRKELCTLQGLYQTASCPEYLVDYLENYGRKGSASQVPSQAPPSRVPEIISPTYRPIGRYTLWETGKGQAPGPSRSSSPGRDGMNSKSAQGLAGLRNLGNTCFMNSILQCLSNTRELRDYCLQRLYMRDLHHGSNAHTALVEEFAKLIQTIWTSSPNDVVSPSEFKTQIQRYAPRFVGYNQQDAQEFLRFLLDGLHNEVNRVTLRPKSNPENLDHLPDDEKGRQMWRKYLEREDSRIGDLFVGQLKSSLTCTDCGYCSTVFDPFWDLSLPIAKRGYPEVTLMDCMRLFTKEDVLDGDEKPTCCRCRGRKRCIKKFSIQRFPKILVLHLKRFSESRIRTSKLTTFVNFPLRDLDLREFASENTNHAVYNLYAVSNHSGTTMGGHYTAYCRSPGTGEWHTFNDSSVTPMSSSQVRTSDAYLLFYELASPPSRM
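Cell-free coupled assay: 10nM USP2 core preincubated 30min RT with compound in Tris-HCl pH 8.0/CaCl2/CHAPS buffer, then 25nM Ub-CHOP2 and 25nM reporter substrate; fluorescence (Ex 485/Em 531) read after 60min RT, normalized to NEM inhibition, concentration-response curves fitted.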
GALK inhibitor: blocks human galactokinase activity; AID 1868; Purified GALK, Kinase-Glo residual ATP luminescence; Potency, µM (doses to about 57.5 µM), without a hit: top-dose activity change, negative = inhibition, hits mostly inhibitors; 0.007% of 270,000 active; also: potency is read from the fitted curve at half-maximal effect
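Compounds were pin-transferred into ATP buffer (35 uM final), then GALK plus galactose (5 nM, 100 uM final) was added. After 1 h at room temperature, Kinase-Glo Plus was added and luminescence read after 10 min.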
TbPYK inh: Trypanosoma brucei pyruvate kinase inhibition, cherry-pick confirmation; AID 720569; 67% of 890 active; Potency, µM (series often up to 76.9 µM), for the others: top-dose activity change, negative = inhibition, actives largely listed as inhibitors; recombinant TbPYK, Kinase-Glo ATP luminescence; shares compounds with PLK1 PBD block; also: potency is read from the fitted curve at half-maximal effect; nearly all actives have a fitted effect of over 70% in size
TbPYK ADP-Glo: TbPYK inhibition, orthogonal confirmation; shares compounds with PLK1 PBD block; recombinant TbPYK, ADP-Glo luminescence, 60 min; Potency, µM (titrated, usually from 76.9 µM), for inactives: top-dose activity change, negative = inhibition, actives largely listed as inhibitors; 62% of 890 active; also: potency is read from the fitted curve at half-maximal effect; nearly all actives have a fitted effect of over 75% in size
Numbers without * were called inactive; ? = inconclusive; . = not tested or not shown. Hits are enriched below; roughly 3.2% of the tested compounds scored in any of these assays. Unless noted, calls follow the shape of the dose curve; as a rule, active = well fitted curve in the direction sought with a large enough effect; inconclusive = small, poorly fitted or top-dose-only effect, or another doubt; inactive = no such curve, though single readings can be large; an effect the other way counts as inactive or inconclusive. Unless noted, % is scaled to controls: 0 for no effect and ±100 for the full control effect.

SMILES	VDR inhibitor	PLK1 PBD block	USP1 inh	FBPA coupling cs	USP2a inh	GALK inhibitor	TbPYK inh	TbPYK ADP-Glo
O=C1CCCCCCC1Sc1ccccc1[N+](=O)[O-] (stereo unspecified)	-14.4%	?	-12.3%	-0.3	4.4%	-2.4%	12.6µM*	?
COc1ccc(/C=C2\SC(c3ccc(C)cc3)=NC2=O)cc1OC	?	-19.9%	15.8µM*	-1.0	0.8%	-2.3%	35.5µM*	10µM*
CC1CCCN(C(=O)Cn2nnc(-c3ccc(N(C)C)cc3)n2)C1 (stereo unspecified)	-3.3%	2.9%	-19.5%	-0.3	1.0%	3.5%	.	.
CC(C)C(N)c1csc(Nc2ccccn2)n1 (stereo unspecified)	.	-6.2%	.	.	.	.	.	.
COc1ccc(Cc2c(-c3ccco3)nc3ccc(Br)cn23)c(C)c1	.	23.8µM*	.	.	.	.	?	?
COc1ccc(NC(=O)CCOc2ccc(C)cc2)c(OC)c1	2.5%	-7.6%	-14.6%	3.5	1.2%	2.0%	.	.
N#CC1=C(N)S[C@@H](C(=O)c2ccc(F)cc2)[C@@H]1c1cccs1	-5.4%	-10.9%	-7.8%	-6.8	-1.8%	-1.6%	.	.
O=C(c1ccccc1[N+](=O)[O-])n1cnc2ccccc21	-18.1%	-4.6%	-14.3%	0.6	-1.6%	1.0%	.	.
CCOc1ccc2nc(N3C(=O)C(O)=C(C(=O)c4ccco4)C3c3ccco3)sc2c1 (stereo unspecified)	-4.4%	?	-18.2%	.	0.6%	.	.	.
Cc1ccc(CSC2=NCCN2C(=O)C(C)Oc2ccccc2)cc1 (stereo unspecified)	14.9%	-0.5%	-14.9%	1.9	-1.0%	3.5%	.	.
COC(=O)c1ccc(-c2ncc(-c3cccc4ccccc34)o2)cc1	-17.0%	2.9%	-20.0%	2.0	0.3%	-0.5%	.	.
COc1ccc(/C=C2/SC(c3ccc(C)cc3)=NC2=O)cc1OC	50.1µM*	-13.4%	?	2.8	3.5%	1.9%	?	15.8µM*
CCOC(=O)C1=C(N)N(c2ccccc2)C(=O)C1	25.1µM*	2.99µM*	-10.5%	6.9	3.1%	0.3%	-2.1%	-2.2%
COc1ccc(C2=CC(=O)C[C@H](c3ccc(OC)c(OC)c3)C2)cn1	-3.9%	0.3%	?	.	-1.5%	.	9.4%	-0.9%
C=Cn1cc[n+](CC(=O)c2cc(C(C)(C)C)c(O)c(C(C)(C)C)c2)c1	-10.5%	-2.6%	-24.3%	-0.7	1.7%	0.7%	.	.
CCOc1ccc(-c2c(=O)n(O)c3ccccc3[n+]2[O-])cc1	-6.0%	?	-6.7%	-0.6	0.2%	8.0%	?	-14.6%
C[C@H]1CCC/C=C/[C@@H]2C[C@H](O)C[C@H]2[C@H](O)[C@H](S(=O)c2ccc(O)cc2)CC(=O)O1 (stereo partly specified)	?	10.6µM*	-10.0%	.	.	.	17.8µM*	12.6µM*
CCOC(=O)c1ccc(NC(=O)CN2C(=O)CSC2=O)cc1	15.5%	-1.6%	-11.8%	-6.7	0.6%	3.7%	0.5%	-7.0%
CCOC(=O)C1CCN(C(c2cccnc2)c2c(NC(=O)c3ccco3)sc(C)c2C)CC1 (stereo unspecified)	-23.1%	-2.3%	-20.9%	-5.6	-2.4%	-1.1%	.	.
CC(C)(CO)CN1CCC(n2nccc2NC(=O)C2CCOC2)CC1 (stereo unspecified)	.	4.0%	-20.7%	.	.	.	.	.
COc1cccc(CCNC(=O)c2c(O)nc3c(C)cccn3c2=O)c1	4.5%	.	-6.3%	.	.	.	.	.
COc1ccc(OC)c(-n2c(=S)[nH]c3c(sc(=S)n3-c3ccccc3)c2=O)c1	32.1%	-6.8%	-17.1%	4.5	1.0%	-5.0%	15.8µM*	15.8µM*
COc1ccccc1Cc1c(-c2ccco2)nc2c(C)cc(Br)cn12	.	11.9µM*	.	.	.	.	-14.5%	-26.1%
COc1ccc(-c2cnc3c(NC(C)=O)cc(-c4cccc(C(=O)NCCO)c4)cn23)cc1OC	.	-8.6%	.	.	.	.	.	.
Nc1nnnn1/N=C/c1ccccc1OCc1ccccc1	-14.9%	-9.0%	-16.5%	0.3	0.6%	-8.2%	.	.
SMILES	VDR inhibitor	PLK1 PBD block	USP1 inh	FBPA coupling cs	USP2a inh	GALK inhibitor	TbPYK inh	TbPYK ADP-Glo
Cc1[nH]n(-c2ccccc2)c(=O)c1N=Nc1cccc(Cl)c1	7.0%	2.5%	-19.6%	-7.9	1.2%	5.4%	.	.
O=c1nc2n(c3ccccc13)Cc1ccccc1-2	.	.	.	0.5	1.3%	-1.2%	.	.
CCC(C)(C)NC(=O)CN(C(=O)c1csnn1)c1ccccc1-c1ccccc1	-2.3%	?	-26.6%	2.5	-0.2%	1.9%	.	.
Cc1ccc(OCC(=O)N[C@@H](C)c2nnc3ccccn23)cc1C	0.2%	4.0%	-18.0%	1.2	5.6%	0.6%	.	.
Cc1cc(C)c(C#N)c(SC2CCCCC2=O)n1 (stereo unspecified)	-0.7%	-13.5%	4.2%	4.1	2.9%	0.7%	14.1µM*	17.8µM*
Cc1ccc2sc(N3CCN(C(=O)C4=COCCO4)CC3)nc2c1C	-6.2%	-3.8%	-9.1%	.	0.4%	.	.	.
COc1cccc(/C=C2\CC(C)Cc3c2nc2ccccc2c3C(=O)O)c1OC (stereo unspecified)	2.4%	-16.6%	-9.8%	4.5	1.7%	-3.0%	.	.
COCCn1c(=S)[nH]c2sc3c(c2c1=O)CCCC3	-18.3%	-13.7%	-25.0%	-1.0	0.0%	6.4%	10µM*	10µM*
Cc1ccc(S(=O)(=O)N2CCCC(C(=O)N(Cc3cccs3)C3CC3)C2)cc1 (stereo unspecified)	-22.0%	0.7%	-18.6%	2.5	-9.2%	7.2%	.	.
Cc1cc(-c2cc(-c3ccc(Cl)cc3)nc(N)c2C#N)co1	?	21.2µM*	-22.4%	-8.7	-0.1%	-6.2%	-20.7%	39.8µM*
COC(c1ccccc1)c1c(-c2ccccc2)nn(C)c1Cl (stereo unspecified)	-7.4%	-8.7%	-9.5%	-2.8	-3.9%	-2.2%	.	.
O=C(NC1CCCCC1)c1cc(S(=O)(=O)N2CCCCC2)ccc1N1CCOCC1	-1.0%	-5.7%	-23.7%	.	2.6%	.	.	.
Cc1ccc(CCNC(=O)C2CCCN(C(=O)c3cc4sccc4n3C)C2)cc1 (stereo unspecified)	-2.9%	-9.0%	2.4%	1.1	-1.0%	-3.1%	2.51µM*	10µM*
O=C1CC(Sc2nnnn2-c2ccccc2)C(=O)N1c1cccc(Cl)c1 (stereo unspecified)	-5.3%	?	-8.9%	-1.8	-0.3%	0.5%	28.2µM*	31.6µM*
COc1ccccc1CNC(=O)CCc1cn(C)c2ccccc12	-10.2%	-6.3%	-20.8%	0.6	1.5%	.	.	.
